From PubChem BioAssay
The source made the active and inactive calls. Unless noted, the rule behind the calls is not given here.

Assays:
[1] = tested on: Wnt5a (protein binding on small-molecule microarray); test: Wnt5a binders on small-molecule microarray, primary screen, biophysical, 635/667 nm fluorescence (AID 1142); settings: 635 nm fluorescence, higher = more signal;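 note: fluorescence read at 667 nm with signal to noise per printed feature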
[2] = cell viability in Huh7 cells, primary screen, cytotoxicity control for HCV replication inhibitor project, CellTiter-Glo luminescence, basal, 48 h (AID 1143); settings: Huh7 HCV replicon, higher = more signal, called active from +8 up or from −8 down;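 note: Huh7 hepatoma cells carrying a hepatitis C replication reporter with no stimulus; test concentration not given here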
[3] = P. aeruginosa biofilm formation inhibitors, primary screen, PAO1 strain, BacTiter-Glo luminescence, LB-PBS (AID 1144); settings: 12 h, higher = more signal
[4] = CREB reporter modulators without forskolin, primary screen, cell-based, PC12, CRE-LacZ reporter, unstimulated (AID 1145); settings: no forskolin, luminescence, 4.5 h, higher = more signal, called active from +8 up or from −8 down
[5] = CREB reporter modulators under forskolin, primary screen, cell-based, PC12, CRE-LacZ reporter, forskolin-stimulated (AID 1146); settings: luminescence, 4.5 h, higher = more signal, called active from +8 up or from −8 down;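 note: PC12 cells with 6xCRE LacZ reporter stimulated by forskolin 10 µM; beta-galactosidase reporter signal reflecting CREB driven transcription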
[6] = biological target: Streptavidin (Streptomyces avidinii) (UniProt P22629); test: streptavidin binders on small-molecule microarray, primary screen, artefact control for SMM compound annotation, biophysical, 635/667 nm fluorescence (AID 1147); settings: streptavidin binding, higher = more signal;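 note: signal reflects streptavidin binding to arrayed compounds as a control protein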
Streptavidin (Streptomyces avidinii), sequence (P22629 whole entry, looked up): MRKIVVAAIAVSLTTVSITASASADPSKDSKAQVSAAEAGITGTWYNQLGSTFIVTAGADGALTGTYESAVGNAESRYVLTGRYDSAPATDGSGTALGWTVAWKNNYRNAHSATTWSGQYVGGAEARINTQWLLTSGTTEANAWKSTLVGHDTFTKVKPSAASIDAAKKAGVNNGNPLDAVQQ

[7] = small-molecule binders of probe aInhba, primary screen, biochemical, small-molecule microarray, 635/667 nm fluorescence (AID 1148); settings: higher = more signal;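 note: score merges 667nm spot fluorescence with signal-to-noise for antibody binding to printed compounds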
Torsin-1A (Homo sapiens) [8] = biological target: Torsin-1A (Homo sapiens) (UniProt O14656); test: torsin A binders from cell lysate, primary screen, small-molecule microarray, wild-type, 635/667 nm (AID 1149); settings: COS7 hTOR1A-WT lysate, 635 nm fluorescence, higher = more signal
Torsin-1A (Homo sapiens), sequence (O14656 whole entry, looked up): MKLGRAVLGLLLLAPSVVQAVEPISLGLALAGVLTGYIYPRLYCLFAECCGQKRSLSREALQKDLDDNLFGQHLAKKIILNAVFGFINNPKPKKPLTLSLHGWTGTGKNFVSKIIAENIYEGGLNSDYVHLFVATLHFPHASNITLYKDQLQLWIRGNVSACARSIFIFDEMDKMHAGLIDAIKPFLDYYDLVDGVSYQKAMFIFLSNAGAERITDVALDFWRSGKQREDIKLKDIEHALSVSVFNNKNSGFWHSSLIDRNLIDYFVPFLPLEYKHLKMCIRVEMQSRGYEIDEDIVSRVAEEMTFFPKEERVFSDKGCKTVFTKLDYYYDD

Torsin-1A (Homo sapiens) [9] = biological target: Torsin-1A (Homo sapiens) (UniProt O14656); test: small-molecule binders of mutant TOR1A in lysate, primary screen, cell lysate, small-molecule microarray, COS7 lysate, 635/667 nm fluorescence (AID 1150); settings: COS7 hTOR1A mutant lysate, 635 nm fluorescence, higher = more signal;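 note: score pools 667 nm emission and signal to noise measuring lysate protein binding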
[10] = tested on: Sonic hedgehog protein (Shh); test: small-molecule binders of Shh protein, primary screen, biochemical, small-molecule microarray, 635/667 nm fluorescence (AID 1151); settings: small-molecule microarray binding, 635 nm fluorescence; higher = more signal;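 note: Shh protein binding to compounds spotted on small-molecule microarray slides; score combines spot fluorescence intensity with signal-to-noise across triplicate slides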
[11] = E. coli DRC41 culture turbidity changes, primary screen, E. coli filamentation inducer project, strain DRC41, OD650, 48 h (AID 1152);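 note: E. coli MC1000 strain DRC41 lacking acrAB efflux pump and sulA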; settings: E. coli DRC41 (acrAB sulA), higher = more signal, called active from +8 up or from −8 down
[12] = small-molecule binders of probe aLefty1, primary screen, biochemical, small-molecule microarray, 635/667 nm fluorescence (AID 1153); settings: higher = more signal;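 note: score merges spot fluorescence with signal-to-noise ratio from the scanned slide images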
[13] = PSAC antagonists in infected red cells, primary screen, cell-based, P. falciparum Indochina, OD700, 1 h (AID 1154); settings: P. falciparum Indochina infected RBC osmotic lysis, higher = more signal, called active from +8 up or from −8 down
[14] = PSAC antagonists in infected red cells, primary screen, cell-based, P. falciparum Indochina, OD700, 2 h (AID 1155);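 note: lysis reports solute entry through the parasite surface anion channel PSAC; channel blockers reduce lysis of infected cells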; settings: P. falciparum Indochina infected erythrocytes, osmotic lysis OD700; higher = more signal, called active from +8 up or from −8 down
[15] = osmotic lysis modulators in infected erythrocytes, primary screen, PSAC antagonist project, cell-based, P. falciparum Indochina, OD700, 3 h (AID 1156); settings: higher = more signal, called active from +8 up or from −8 down
[16] = PSAC antagonists in infected red cells, primary screen, cell-based, P. falciparum Indochina, OD700, 18 h (AID 1157); settings: P. falciparum Indochina infected erythrocytes, osmotic lysis OD700, 18 h; higher = more signal, called active from +8 up or from −8 down
[17] = modulators of S6 phosphorylation in cells, primary screen, cell-based, A549, cytoblot, luminescence, serum-stimulated (AID 1158); settings: A549 phospho-S6 cytoblot, 5 h, higher = more signal;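 note: serum-stimulated A549 lung adenocarcinoma cells; signal is phosphorylated S6 detected by cytoblot immunostaining with HRP secondary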
[18] = biological target: NADPH oxidase 2 (Homo sapiens) (UniProt P04839); test: NOX2-dependent H2O2 signal modulators, primary screen, NOX inhibitor project, cell-based, HEK293-NOX2, PMA-stimulated, Amplex Red fluorescence (AID 1159); settings: 45 min, higher = more signal, called active from +8 up or from −8 down; note: test concentration not given here
NADPH oxidase 2 (Homo sapiens), sequence (P04839 whole entry, looked up): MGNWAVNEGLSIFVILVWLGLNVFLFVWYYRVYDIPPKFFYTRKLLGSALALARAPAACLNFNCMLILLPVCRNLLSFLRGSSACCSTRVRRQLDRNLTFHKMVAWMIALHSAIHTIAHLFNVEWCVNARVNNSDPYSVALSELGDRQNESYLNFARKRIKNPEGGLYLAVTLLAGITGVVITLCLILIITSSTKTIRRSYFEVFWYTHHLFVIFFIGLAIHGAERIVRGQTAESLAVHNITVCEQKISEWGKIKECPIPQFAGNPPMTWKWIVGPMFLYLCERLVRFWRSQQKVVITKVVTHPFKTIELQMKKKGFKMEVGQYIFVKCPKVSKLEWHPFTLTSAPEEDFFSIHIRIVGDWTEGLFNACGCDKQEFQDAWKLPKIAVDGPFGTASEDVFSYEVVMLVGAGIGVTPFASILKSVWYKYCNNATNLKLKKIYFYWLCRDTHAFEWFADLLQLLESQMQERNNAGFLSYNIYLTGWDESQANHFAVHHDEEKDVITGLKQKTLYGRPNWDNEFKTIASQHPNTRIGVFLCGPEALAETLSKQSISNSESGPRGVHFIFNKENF

[19] = biological target: NADPH oxidase 4 (Homo sapiens) (UniProt Q9NPH5); test: NOX4-dependent H2O2 signal modulators, primary screen, NOX inhibitor project, cell-based, HEK293-NOX4, tetracycline-induced, Amplex Red fluorescence (AID 1160); settings: 45 min, higher = more signal, called active from +8 up or from −8 down
NADPH oxidase 4 (Homo sapiens), sequence (Q9NPH5 whole entry, looked up): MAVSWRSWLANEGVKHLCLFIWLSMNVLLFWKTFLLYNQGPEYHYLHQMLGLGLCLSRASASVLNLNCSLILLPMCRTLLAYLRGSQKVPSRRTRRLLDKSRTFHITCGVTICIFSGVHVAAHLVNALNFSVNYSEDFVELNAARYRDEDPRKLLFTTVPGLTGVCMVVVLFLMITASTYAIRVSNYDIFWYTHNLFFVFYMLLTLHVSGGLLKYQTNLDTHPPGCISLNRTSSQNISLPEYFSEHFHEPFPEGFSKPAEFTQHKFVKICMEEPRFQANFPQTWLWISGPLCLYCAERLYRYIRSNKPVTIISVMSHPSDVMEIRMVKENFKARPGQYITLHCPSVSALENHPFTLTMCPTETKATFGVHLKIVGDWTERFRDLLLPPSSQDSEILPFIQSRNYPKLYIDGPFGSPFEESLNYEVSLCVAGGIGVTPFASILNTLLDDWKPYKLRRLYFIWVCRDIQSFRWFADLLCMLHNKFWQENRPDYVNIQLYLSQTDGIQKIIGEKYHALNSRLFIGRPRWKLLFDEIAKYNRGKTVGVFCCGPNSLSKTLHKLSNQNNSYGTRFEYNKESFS

[20] = biological target: NADPH oxidase 5 (Homo sapiens) (UniProt Q96PH1); test: NOX5-dependent H2O2 signal modulators, primary screen, NOX inhibitor project, cell-based, HEK293-NOX5, Amplex Red fluorescence (AID 1161); settings: HEK293-NOX5, ionomycin, 45 min, higher = more signal
NADPH oxidase 5 (Homo sapiens), sequence (Q96PH1 whole entry, looked up): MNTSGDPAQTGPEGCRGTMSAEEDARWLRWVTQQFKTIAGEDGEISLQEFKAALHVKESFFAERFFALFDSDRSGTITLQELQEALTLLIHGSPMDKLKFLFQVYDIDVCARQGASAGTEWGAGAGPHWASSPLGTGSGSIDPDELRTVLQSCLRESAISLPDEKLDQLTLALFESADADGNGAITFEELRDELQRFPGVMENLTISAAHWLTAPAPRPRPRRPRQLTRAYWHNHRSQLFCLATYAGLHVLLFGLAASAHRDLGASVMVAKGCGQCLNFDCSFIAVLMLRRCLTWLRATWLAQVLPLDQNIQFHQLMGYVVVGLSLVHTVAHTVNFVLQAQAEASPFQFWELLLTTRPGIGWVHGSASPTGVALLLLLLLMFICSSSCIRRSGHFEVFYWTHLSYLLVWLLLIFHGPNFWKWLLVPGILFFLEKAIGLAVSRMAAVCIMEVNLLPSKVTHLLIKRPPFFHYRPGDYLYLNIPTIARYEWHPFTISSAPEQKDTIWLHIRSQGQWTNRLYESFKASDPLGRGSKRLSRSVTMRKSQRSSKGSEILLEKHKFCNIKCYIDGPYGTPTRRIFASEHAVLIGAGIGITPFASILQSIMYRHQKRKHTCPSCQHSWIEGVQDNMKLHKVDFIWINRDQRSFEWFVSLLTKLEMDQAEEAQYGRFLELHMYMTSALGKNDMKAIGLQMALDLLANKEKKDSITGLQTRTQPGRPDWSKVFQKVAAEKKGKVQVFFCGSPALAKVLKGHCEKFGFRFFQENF

Row | Structure (SMILES) | composite z-score [1] | z-score [2] | z-score [3] | z-score [4] | z-score [5] | composite z-score [6] | composite z-score [7] | composite z-score (Torsin-1A (Homo sapiens) [8]) | composite z-score (Torsin-1A (Homo sapiens) [9]) | composite z-score [10] | z-score [11] | composite z-score [12] | z-score [13] | z-score [14] | z-score [15] | z-score [16] | z-score [17] | z-score [18] | z-score [19] | z-score [20]
1 | O=C(Nc1cc(Br)ccc1C(=O)NCc1cccc(O)c1)c1ccccc1 | 0.189 | -2.32 (inactive) | -0.26 (inactive) | -0.374 (inactive) | -0.334 (inactive) | 0.827 | 0.129 | 0.476 | 0.533 | 0.349 | 1.41 (inactive) | 0.388 | 17.5 (active) | 4.24 (inactive) | -0.222 (inactive) | 2.17 (inactive) | -0.645 | -1.57 (inactive) | -1.69 (inactive) | -1.3
2 | COCCOC(=O)N1C(=O)[C@@]2(c3cc(C#CCC(C(=O)OC)C(=O)OC)ccc31)[C@H](C(=O)N1CCCCCCC1)[C@H]1C(=O)O[C@H](c3ccccc3)[C@H](c3ccccc3)N1[C@@H]2c1ccc(O)cc1 | 0.735 | -4.08 (inactive) | -0.754 (inactive) | -0.882 (inactive) | -0.807 (inactive) | 1.22 | 1.22 | 1.41 | 1.41 | 1.62 | 0.683 (inactive) | 2.46 | 0.915 (inactive) | 0.444 (inactive) | 0.678 (inactive) | 0.336 (inactive) | -0.0955 | 1.32 (inactive) | -0.378 (inactive) | 1.01
3 | CO[C@H]1O[C@H](CO)[C@@H](OC(=O)Nc2cccc(F)c2)[C@H](OC(=O)Nc2ccc3c(c2)OCO3)[C@H]1OC(=O)Nc1ccc2c(c1)OCO2 | 0.146 | -2.58 (inactive) | -0.905 (inactive) | 0.195 (inactive) | -0.724 (inactive) | -0.0782 | 0.0155 | 0.967 | 1.2 | 1.52 | 0.903 (inactive) | 0.236 | 6.15 (inactive) | 0.462 (inactive) | 0.521 (inactive) | 0.643 (inactive) | -0.0353 | -3.15 (inactive) | -0.681 (inactive) | -2.02
4 | COC(=O)[C@@]1(Cc2ccc(OC)cc2)[C@H]2c3cc(C(=O)N4CCCC4)n(Cc4ccc(C)o4)c3C[C@H]2CN1C(=O)c1ccccc1 | 0.989 | -5.19 (inactive) | -0.101 (inactive) | -0.758 (inactive) | -2.15 (inactive) | 0.458 | 0.505 | -1.39 | 0.285 | -0.754 | -1.5 (inactive) | 1.34 | 1.63 (inactive) | -0.605 (inactive) | 1.07 (inactive) | 0.0276 (inactive) | -1.8 | -4.49 (inactive) | -2.62 (inactive) | -0.354
